Results filed as inconclusive are left out. Values without a mark were called inactive. Calls of active or inactive are those of the source. Calls follow the shape of the dose curve; as a rule, active = well fitted curve in the direction sought with a large enough effect in the repeat runs; inconclusive = weak or mixed curves; inactive = no such curve, though single readings can be large; an effect the other way counts as inactive or inconclusive.

A short description of test [1]: A CellTox Green Cytotoxicity Assay to monitor cytotoxicity in HepG2 cells - 32 hour (AID 1224883). Also: nearly all actives have a fitted effect of over 50% in size. Also: potency is read from the fitted curve at half-maximal effect. Summed up: (§1)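 Cytotoxicity was tracked as dead-cell DNA fluorescence in HepG2 cells treated with test compounds at 37 C; each time-point value comes from one kinetic series spanning 0, 8, 16, 24, 32 and 40 h.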
The nature of test [2]: A CellTox Green Cytotoxicity Assay to monitor cytotoxicity in HEK293 cells - 8 hour (AID 1224884). Also: nearly all actives have a fitted effect of over 35% in size. Also: potency is read from the fitted curve at half-maximal effect. In short, it runs like this: (§2)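 Real-time, in one plate: 600 HEK293 cells/well with dead-cell DNA dye, pinned compound after 5 h, 37 C incubation over 40 h; viable cells give no appreciable fluorescence.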
The nature of test [3]: qHTS RealTime-Glo MT Cell Viability Assay in HepG2 cells - 16 hour (AID 1224885). Also: nearly all actives have a fitted effect of over 50% in size. Also: potency is read from the fitted curve at half-maximal effect. Summed up:
(§3)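 Viability was tracked continuously by NanoLuc luminescence from prosubstrate reduced by living HepG2 cells, at successive time points over 40 h of compound exposure. Cells with reagent were preincubated 5 h at 37 °C before compound addition.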
A general note: In qHTS, concentration-response curves come from the screen itself.

Test [4] can be described thus: qHTS RealTime-Glo MT Cell Viability Assay in HEK293 cells - 24 hour (AID 1224886). Also: nearly all actives have a fitted effect of over 50% in size. Also: potency is read from the fitted curve at half-maximal effect. In short, it runs like this: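 Viability tracked continuously by luminescence as live cells reduce a prosubstrate for NanoLuc; HEK293 cells preincubated 5 h, compound-treated at 37 C, and read at 0, 8, 16, 24, 32 and 40 h.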
Test [5] is described as follows: A CellTox Green Cytotoxicity Assay to monitor cytotoxicity in HEK293 cells - 16 hour (AID 1224888). Also: nearly all actives have a fitted effect of over 35% in size. Also: potency is read from the fitted curve at half-maximal effect. Summed up: as §2
Test [6] in a line: qHTS RealTime-Glo MT Cell Viability Assay in HepG2 cells - 0 hour (AID 1224889). Also: nearly all actives have a fitted effect of over 50% in size. In short, it runs like this: as §3
Test [7] can be described thus: A CellTox Green Cytotoxicity Assay to monitor cytotoxicity in HepG2 cells - 8 hour (AID 1224890). Also: nearly all actives have a fitted effect of over 45% in size. Also: potency is read from the fitted curve at half-maximal effect. Summed up:
as §1

The nature of test [8]: qHTS assay to identify small molecule antagonists of the estrogen receptor alpha (ER-alpha) signaling pathway using the BG1 cell line in the presence of 0.1 nM 17-beta-estradiol - cell viability counter screen (AID 1259241). Also: nearly all actives have a fitted effect of over 40% in size. Summed up:
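Viability in VM7Luc4E2 cells after 22 hr compound exposure under 0.1 nM 17beta-estradiol stimulation, by CellTiter-Fluor.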

Test [9] in a line: qHTS RealTime-Glo MT Cell Viability Assay in HEK293 cells - 8 hour (AID 1224887). Also: nearly all actives have a fitted effect of over 50% in size. Also: potency is read from the fitted curve at half-maximal effect. In short, it runs like this:
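Kinetic, non-lysing viability readout. Seed HEK293 (600/well) with reagent, incubate 5 h at 37 C/5% CO2, pin 23 nL compound in DMSO, incubate at 37 C, read luminescence at 0, 8, 16, 24, 32, 40 h.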

The nature of test [10]: qHTS assay to identify small molecule antagonists of the androgen receptor (AR) signaling pathway using the MDA cell line in the presence of 0.5 nM R1881 - cell viability counter screen (AID 1259242). Also: nearly all actives have a fitted effect of over 45% in size. Also: potency is read from the fitted curve at half-maximal effect. Summed up:
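Cells seeded at 3,000/well and allowed 5 hr at 37C, 0% CO2 before compound transfer and R1881 (0.5 nM final) addition; 16 hr later, live-cell protease fluorescence indicated cytotoxicity.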

With `O=C(CCl)C(Cl)Cl`, the Potency in [1] is 55.5 µM (active); in test [4], 17.5 µM (active). Besides, the Potency entry in test [2], in test [3], in [5], in test [6], in [7] and in [8] was “inactive” in each case.
In the case of `C=CCOC(N)=O`, the Potency result in test [1], in test [2], in test [3], in test [4], in test [9] and in test [5] was “inactive” throughout. The Potency entry in [6], in [8] and in test [10] was “inactive” in each case.
For the compound `CCOc1cc(C(C)(C)C)ccc1C1COC(c2c(F)cccc2F)=N1` (configuration not stated), the Potency result in test [1], in test [2], in [3], in test [9], in test [5] and in test [6] was “inactive” throughout. The Potency result in [7], in test [8] and in test [10] was “inactive” throughout.
As to `FC(Cl)(Cl)Cl`, the Potency entry in test [1], in test [2], in [3], in test [9], in test [5] and in test [6] was “inactive” each time. The Potency result in test [7], in test [8] and in [10] was “inactive” each time.
On to `CC(C)(O)c1cnn2c(-c3ccc(F)c(-c4c(F)cccc4C#N)c3)cnc2n1`, for which the Potency result in test [1], in test [2], in [3], in test [5], in test [7] and in test [8] was “inactive” in each case. Also, the Potency entry in test [10] is “inactive”. The Potency in test [4] is 5.49 µM (active); in test [9], 6.16 µM (active).
Consider `C[As+](C)(C)CC(=O)[O-]`, for which the Potency entry in test [1], in [2], in [3], in [9], in [5] and in test [6] was “inactive” throughout. The Potency entry in [7], in test [8] and in test [10] was “inactive” each time.
For `Cc1cc(SCc2sc(-c3ccc(C(F)(F)F)c(F)c3)nc2C)ccc1OCC(=O)O`, the Potency entry in [1], in test [2], in test [3], in test [9], in test [5] and in [6] was “inactive” throughout. Besides, the Potency result in test [7], in test [8] and in test [10] was “inactive” throughout.
For `CN(C)S(=O)(=O)N(SC(F)(Cl)Cl)c1ccccc1`, the Potency in [1] is 5.49 µM (active); in test [3], 15.5 µM (active); in test [9] it was 9.77 µM (active); in [5], 19.5 µM (active). Besides, the Potency result in [2] was “inactive”.
As for `CN(C)[C@@H]1C(=O)C(C(N)=O)=C(O)[C@@]2(O)C(=O)C3=C(O)c4c(O)ccc(Cl)c4[C@@](C)(O)[C@H]3C[C@@H]12`, the Potency result in test [1], in test [2], in test [3], in test [9], in test [5] and in test [6] was “inactive” throughout. Moreover, the Potency entry in test [7] and in test [8] was “inactive” each time.
As to `CCCSP(=O)(OCC)SCCC`, the Potency result in test [1], in test [2], in test [3], in test [4], in test [9] and in test [5] was “inactive” in each case. In addition, the Potency entry in [7], in test [8] and in test [10] was “inactive” in each case.
For `c1ccc(OCC2CO2)cc1` (configuration not stated), the Potency result in test [1], in [2], in test [3], in test [9], in test [5] and in [6] was “inactive” in each case. Also, the Potency result in test [7] and in test [8] was “inactive” throughout.
As for `CCCCCCCCCC[N+](C)(C)CCCCCCCCCC`, the Potency in [1] is 9.77 µM (active); in test [2], 17.4 µM (active); in test [3], 11 µM (active); in test [4] it was 1.74 µM (active); in [9] it was 21.9 µM (active); in test [5] it was 17.4 µM (active). Further, the Potency in test [7] is 19.5 µM (active); in test [10], 54.5 µM (active).
With `CC(C)Oc1cccc(NC(=O)c2ccccc2C(F)(F)F)c1`, the Potency was 43.6 µM (active) in [1], 43.6 µM (active) in test [2], 49 µM (active) in [5] and 49 µM (active) in test [7]. Moreover, the Potency entry in [3], in [6], in test [8] and in [10] was “inactive” each time.
Consider `ClC(Cl)=C(c1ccc(Cl)cc1)c1ccc(Cl)cc1`, for which the Potency entry in test [1], in [2], in test [3], in test [5], in test [6] and in test [8] was “inactive” each time. For the same compound, the Potency result in test [10] was “inactive”.
For `Nc1ccc(Cc2ccc(N)c(Cl)c2)cc1Cl`, the Potency entry in [1], in test [2], in [3], in [5], in [7] and in test [10] was “inactive” throughout. For the same compound, in [9], the Potency is 29.9 µM (active).
For the compound `Cc1c(Cl)c(=O)oc2cc(OP(=O)(OCCCl)OCCCl)ccc12`, the Potency entry in [1], in test [2], in test [3], in test [5], in test [6] and in [7] was “inactive” throughout. Also, the Potency entry in [8] and in test [10] was “inactive” in each case.
Regarding `CCOP(=S)(OCC)SCCS(=O)(=O)CC`, the Potency entry in test [1], in test [2], in test [3], in test [9], in test [5] and in [7] was “inactive” throughout. The Potency entry in test [8] and in [10] was “inactive” each time.
With `O=C(O)c1cc[c]([Hg][Cl])cc1`, the Potency was 21.9 µM (active) in [1], 30.9 µM (active) in [3] and 34.7 µM (active) in [9]. Besides, the Potency result in test [2], in test [6] and in test [8] was “inactive” in each case.
On to `CCOP(=S)(OCC)OC(Cl)C(Cl)(Cl)Cl` (configuration not stated), for which the Potency result in [1], in test [2], in [3], in test [9], in test [5] and in test [6] was “inactive” in each case. Also, the Potency result in [8] and in test [10] was “inactive” throughout.

For the origin of these results see PubChem BioAssay (Tox21).
